Data reported in PubChem BioAssay AID2284352 (EPA ToxCast).
Inconclusive results are not listed. The source made the active and inactive calls. Rule for the calls: active = hit-call score of the fitted dose curve at least 0.9, where 1 is the maximum; inconclusive = response in the unintended direction; inactive = score below 0.9.

Tested on: rainbow trout Peroxisome Proliferator-activated Receptor gamma (PPARg), gene 110528708
Assay: ATG_rtPPARg_EcoTox2: Attagene TRANS-FACTORIAL EcoTox-2 HepG2 Assay for rainbow trout Peroxisome Proliferator-activated Receptor gamma (PPARg)
Procedure: ATG_EcoTox2 is a cell-based, multiplexed assay created by modifying the existing Attagene TRANS-FACTORIAL system to include a panel of nuclear receptors from some or all the following species: human (Homo sapiens), african clawed frog (Xenopus laevis), rainbow trout (Oncorhynchus mykiss), japanese medaka (Oryzias latipes), and zebrafish (Danio rerio). The ECOTOX2-FACTORIAL format uses HepG2, a human liver cell line, with measurements taken at 24 hours after chemical dosing in a 24-well plate. ATG_rtPPARg_EcoTox2 is one of 29 assay components calculated in the ATG_EcoTox2 assay. It is designed to make measurements of mRNA induction, a form of inducible reporter, as detected with fluorescence intensity signals by Reverse transcription polymerase chain reaction (RT-PCR) and Capillary electrophoresis technology.The assay endpoint ATG_rtPPARg_EcoTox2 was analyzed in the positive analysis fitting direction relative to DMSO as the negative control and baseline of activity. Using a type of inducible reporter, measures of mRNA for gain-of-signal activity can be used to understand the reporter gene at the transcription factor-level as they relate to the gene PPARg. Furthermore, this assay endpoint can be referred to as a primary readout, because this assay has produced multiple assay endpoints where this one serves a reporter gene function. To generalize the intended target to other relatable targets, this assay endpoint is annotated to the nuclear receptor intended target family, where the subfamily is non-steroidal.
Human liver HepG2 cells are transiently transfected with multiple reporter transcription units (MRTUs) in 6-well plates using FuGene 6 reagent (Roche; 3 ml FuGene/1 mg DNA). The MRTU constructs are regulated by a cis-regulating element (promoter). Each RTU expresses a GAL4-UAS that regulates the transcription of a nearby target reporter gene sequence. A major difference between the CIS and TRANS system is that in CIS activities of endogenous TFs are measured, whereas the TRANS assay evaluates changes in activities of exogenous, chimeric NR-Gal4 proteins. […] At the end of 24 hour incubation, total RNA was isolated using TriZol reagent (Invitrogen). The isolated RNA is then reverse-transcribed using oligo(dT) primer and Mo-MLV reverse transcriptase (Invitrogen) with DNAse I (Ambion) treatment for 30 min. The one-tenth of the produced cDNA was amplified by PCR using Taq DNA polymerase (Invitrogen) and two reporter sequence-specific primers. […] The fragments were purified using Qiaquick PCR columns (Qiagen), analyzed on an ABI 3130xL genetic analyzer (Applied Biosystems) with peak positions identified by using a set of X-rhodamine (ROX)-labeled MapMarker1000 molecular weight standards (BioVentures). […]

SMILES | outcome
Cc1ccc(C)c(OCCCC(C)(C)C(=O)O)c1 | inactive
C[C@]12C=CC(=O)C=C1CC[C@@H]1[C@@H]2C(=O)C[C@@]2(C)[C@H]1CC[C@]2(O)C(=O)CO | inactive
CC(C)OC(=O)C(C)(C)Oc1ccc(C(=O)c2ccc(Cl)cc2)cc1 | inactive
CC(C)(Oc1ccc(Cl)cc1)C(=O)O | inactive
